Data: publication PMC7862700, “An all-to-all approach to the identification of sequence-specific readers for epigenetic DNA modifications on cytosine”

Tests used:
Assay in all cases: DAPPL (digital affinity profiling via proximity ligation, sequencing); 10 mM Tris-HCl pH 7.5, 50 mM NaCl, 1 mM DTT, 4% glycerol, room temperature, 30 min; GST-TFs on glutathione beads, 16-mer random dsDNA library, 0.1% formaldehyde crosslink after washing; high values mean tight binding
FEV = molecular target: T1, FEV (Homo sapiens, UniProt Q99581 1-238); conditions: protein: recombinant; tags: N-terminal GST; dsDNA, one strand shown
T1 sequence: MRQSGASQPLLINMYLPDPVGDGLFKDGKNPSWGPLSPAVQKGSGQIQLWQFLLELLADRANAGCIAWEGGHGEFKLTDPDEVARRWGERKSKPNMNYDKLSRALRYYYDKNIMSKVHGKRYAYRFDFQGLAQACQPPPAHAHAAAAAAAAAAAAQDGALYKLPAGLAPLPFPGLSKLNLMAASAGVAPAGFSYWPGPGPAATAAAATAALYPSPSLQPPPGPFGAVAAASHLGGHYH
Summary of the method: (§1)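 In yeast, human transcription factors were expressed with a GST fusion, then pulled down on glutathione beads and given DNA barcodes. Pooled with a tag-only sample, they were exposed to 200 nmole of a 16-mer random double-stranded DNA library (Tris/NaCl/DTT/glycerol buffer, room temperature, 30 min), washed, crosslinked with 0.1% formaldehyde, proximity-ligated using BsaI/T4 ligase for 1 h at 37 °C, PCR-amplified and read on an Illumina NextSeq500. Each hexamer's frequency of reads for a factor, divided by the matching frequency for the tag-only sample, gives the binding signal.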

ETV5 = ETV5 (Homo sapiens, UniProt P41161 1-510); conditions: protein: recombinant; tags: N-terminal GST; dsDNA, one strand shown
Summary of the method: as §1

HSF1 = HSF1 (Homo sapiens, UniProt Q00613 1-529); conditions: protein: recombinant; tags: N-terminal GST; chain copies: 3; dsDNA, one strand shown
Summary of the method: as §1

SPIC = molecular target: T2, SPIC (Homo sapiens, UniProt Q8N5J4 1-248); conditions: protein: recombinant; tags: N-terminal GST; dsDNA, one strand shown
T2 sequence: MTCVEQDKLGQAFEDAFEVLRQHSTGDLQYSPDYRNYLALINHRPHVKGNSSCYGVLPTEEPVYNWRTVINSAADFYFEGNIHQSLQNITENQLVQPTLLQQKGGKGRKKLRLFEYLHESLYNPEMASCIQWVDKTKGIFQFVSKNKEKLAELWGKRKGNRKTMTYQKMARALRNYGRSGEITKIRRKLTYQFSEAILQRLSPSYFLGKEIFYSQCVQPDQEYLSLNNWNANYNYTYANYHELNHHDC
Summary of the method: as §1

ELF4 = ELF4 (Homo sapiens, UniProt Q99607 1-663); conditions: protein: recombinant; tags: N-terminal GST; dsDNA, one strand shown
Summary of the method: as §1

ETV2 = molecular target: T3, ETV2 (Homo sapiens, UniProt O00321 1-342); conditions: protein: recombinant; tags: N-terminal GST; dsDNA, one strand shown
T3 sequence: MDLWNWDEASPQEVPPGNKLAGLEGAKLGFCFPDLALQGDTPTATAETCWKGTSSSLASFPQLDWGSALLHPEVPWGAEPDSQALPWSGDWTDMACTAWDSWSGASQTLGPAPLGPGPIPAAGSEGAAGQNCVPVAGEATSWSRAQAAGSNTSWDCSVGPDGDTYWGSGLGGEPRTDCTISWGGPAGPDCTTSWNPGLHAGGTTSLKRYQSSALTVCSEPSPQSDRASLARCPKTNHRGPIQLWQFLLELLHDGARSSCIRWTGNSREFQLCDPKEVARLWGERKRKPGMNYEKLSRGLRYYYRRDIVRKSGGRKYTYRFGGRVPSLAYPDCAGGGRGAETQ
Summary of the method: as §1

ELF3 = molecular target: T4, ELF3 (Homo sapiens, UniProt P78545 1-371); conditions: protein: recombinant; tags: N-terminal GST; dsDNA, one strand shown
T4 sequence: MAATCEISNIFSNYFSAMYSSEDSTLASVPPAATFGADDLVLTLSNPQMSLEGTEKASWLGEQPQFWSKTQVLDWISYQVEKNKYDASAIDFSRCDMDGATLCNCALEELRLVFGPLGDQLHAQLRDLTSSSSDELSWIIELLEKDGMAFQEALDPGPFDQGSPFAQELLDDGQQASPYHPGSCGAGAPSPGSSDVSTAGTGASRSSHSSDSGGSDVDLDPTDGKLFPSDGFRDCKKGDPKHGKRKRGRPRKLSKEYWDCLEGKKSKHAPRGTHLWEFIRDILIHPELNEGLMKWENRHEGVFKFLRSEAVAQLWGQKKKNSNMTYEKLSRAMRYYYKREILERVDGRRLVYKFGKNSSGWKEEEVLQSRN
Summary of the method: as §1

ETV1 = ETV1 (Homo sapiens, UniProt P50549 1-477); conditions: protein: recombinant; tags: N-terminal GST; dsDNA, one strand shown
Summary of the method: as §1

ERF = molecular target: T5, ERF (Homo sapiens, UniProt P50548 1-548); conditions: protein: recombinant; tags: N-terminal GST; dsDNA, one strand shown
T5 sequence: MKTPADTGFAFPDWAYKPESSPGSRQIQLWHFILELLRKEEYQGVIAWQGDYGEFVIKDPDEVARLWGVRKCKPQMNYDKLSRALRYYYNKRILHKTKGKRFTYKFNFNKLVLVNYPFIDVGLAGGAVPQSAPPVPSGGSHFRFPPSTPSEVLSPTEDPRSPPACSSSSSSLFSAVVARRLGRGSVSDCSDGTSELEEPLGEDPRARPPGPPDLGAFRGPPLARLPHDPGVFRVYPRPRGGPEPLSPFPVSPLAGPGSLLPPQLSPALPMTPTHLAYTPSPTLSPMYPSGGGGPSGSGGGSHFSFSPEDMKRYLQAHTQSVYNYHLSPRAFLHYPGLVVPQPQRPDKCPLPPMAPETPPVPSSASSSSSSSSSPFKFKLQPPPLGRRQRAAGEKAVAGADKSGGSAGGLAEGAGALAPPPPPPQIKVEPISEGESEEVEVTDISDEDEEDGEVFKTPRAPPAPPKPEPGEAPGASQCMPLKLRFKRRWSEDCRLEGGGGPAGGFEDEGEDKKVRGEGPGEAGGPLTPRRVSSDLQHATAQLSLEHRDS
Summary of the method: as §1

ETV3L = molecular target: T6, ETV3L (Homo sapiens, UniProt Q6ZN32 1-361); conditions: protein: recombinant; tags: N-terminal GST; dsDNA, one strand shown
T6 sequence: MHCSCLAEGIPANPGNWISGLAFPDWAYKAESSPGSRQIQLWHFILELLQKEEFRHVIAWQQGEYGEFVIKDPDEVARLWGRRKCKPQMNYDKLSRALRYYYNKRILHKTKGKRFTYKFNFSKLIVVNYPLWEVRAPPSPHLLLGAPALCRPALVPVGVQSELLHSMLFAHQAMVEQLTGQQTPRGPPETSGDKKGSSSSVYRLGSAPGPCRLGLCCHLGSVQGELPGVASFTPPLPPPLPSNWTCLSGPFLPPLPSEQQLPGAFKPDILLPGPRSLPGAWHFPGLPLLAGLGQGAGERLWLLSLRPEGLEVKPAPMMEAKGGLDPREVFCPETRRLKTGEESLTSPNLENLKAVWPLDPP
Summary of the method: as §1

ETS2 = molecular target: T7, ETS2 (Homo sapiens, UniProt P15036 1-469); conditions: protein: recombinant; tags: N-terminal GST; dsDNA, one strand shown
T7 sequence: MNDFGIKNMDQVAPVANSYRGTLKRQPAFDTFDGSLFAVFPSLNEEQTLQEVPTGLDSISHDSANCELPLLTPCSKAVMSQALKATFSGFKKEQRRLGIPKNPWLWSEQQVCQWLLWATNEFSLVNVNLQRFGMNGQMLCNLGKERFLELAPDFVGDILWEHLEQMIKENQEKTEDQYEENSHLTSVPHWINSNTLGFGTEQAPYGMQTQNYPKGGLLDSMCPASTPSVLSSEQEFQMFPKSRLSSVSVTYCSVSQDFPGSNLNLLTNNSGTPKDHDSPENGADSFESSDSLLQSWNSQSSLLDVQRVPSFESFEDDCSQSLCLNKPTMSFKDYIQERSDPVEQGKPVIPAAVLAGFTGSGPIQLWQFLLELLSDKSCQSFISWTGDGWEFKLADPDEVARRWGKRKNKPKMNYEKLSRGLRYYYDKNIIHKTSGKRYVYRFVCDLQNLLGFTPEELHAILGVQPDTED
Summary of the method: as §1

SPDEF = molecular target: T8, SPDEF (Homo sapiens, UniProt O95238 1-335); conditions: protein: recombinant; tags: N-terminal GST; dsDNA, one strand shown
T8 sequence: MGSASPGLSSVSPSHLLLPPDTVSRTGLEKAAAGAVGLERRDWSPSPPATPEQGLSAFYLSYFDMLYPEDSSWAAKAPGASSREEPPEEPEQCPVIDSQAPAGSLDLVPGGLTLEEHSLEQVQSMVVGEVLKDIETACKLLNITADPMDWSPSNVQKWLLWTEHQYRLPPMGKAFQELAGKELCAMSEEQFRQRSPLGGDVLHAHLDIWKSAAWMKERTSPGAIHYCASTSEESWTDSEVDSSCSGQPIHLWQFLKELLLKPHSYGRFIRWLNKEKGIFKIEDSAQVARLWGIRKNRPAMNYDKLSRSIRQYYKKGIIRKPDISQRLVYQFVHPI
Summary of the method: as §1

ETV7 = molecular target: T9, ETV7 (Homo sapiens, UniProt Q9Y603 1-341); conditions: protein: recombinant; tags: N-terminal GST; dsDNA, one strand shown
T9 sequence: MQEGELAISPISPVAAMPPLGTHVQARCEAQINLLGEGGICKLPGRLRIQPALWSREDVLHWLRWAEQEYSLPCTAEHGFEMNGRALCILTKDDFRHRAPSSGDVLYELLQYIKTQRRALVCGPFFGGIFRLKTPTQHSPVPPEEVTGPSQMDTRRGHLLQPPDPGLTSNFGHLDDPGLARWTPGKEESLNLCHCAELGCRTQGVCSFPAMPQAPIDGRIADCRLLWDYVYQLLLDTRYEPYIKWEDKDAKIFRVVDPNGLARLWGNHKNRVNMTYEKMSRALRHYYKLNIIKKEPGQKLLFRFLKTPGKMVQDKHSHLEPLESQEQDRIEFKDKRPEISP
Summary of the method: as §1

ELF5 = molecular target: T10, ELF5 (Homo sapiens, UniProt Q9UKW6-2 1-255); conditions: protein: recombinant; tags: N-terminal GST; dsDNA, one strand shown
T10 sequence: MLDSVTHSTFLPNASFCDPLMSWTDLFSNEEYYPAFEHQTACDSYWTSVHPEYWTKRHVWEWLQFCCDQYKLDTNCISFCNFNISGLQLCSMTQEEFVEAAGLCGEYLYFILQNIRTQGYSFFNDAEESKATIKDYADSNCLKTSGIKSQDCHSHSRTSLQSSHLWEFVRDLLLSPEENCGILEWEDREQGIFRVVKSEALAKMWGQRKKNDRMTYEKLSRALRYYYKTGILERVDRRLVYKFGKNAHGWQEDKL
Summary of the method: as §1

ETV3 = molecular target: T11, ETV3 (Homo sapiens, UniProt P41162-2 1-143); conditions: protein: recombinant; tags: N-terminal GST; dsDNA, one strand shown
T11 sequence: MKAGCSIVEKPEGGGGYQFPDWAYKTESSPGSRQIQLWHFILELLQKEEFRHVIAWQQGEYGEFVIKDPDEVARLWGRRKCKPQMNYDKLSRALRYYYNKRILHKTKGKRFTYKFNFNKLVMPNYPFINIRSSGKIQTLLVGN
Summary of the method: as §1

ETV6 = ETV6 (Homo sapiens, UniProt P41212 1-452); conditions: protein: recombinant; tags: N-terminal GST; dsDNA, one strand shown
Summary of the method: as §1

CRX = CRX (Homo sapiens, UniProt O43186 1-299); conditions: protein: recombinant; tags: N-terminal GST; dsDNA, one strand shown
Summary of the method: as §1

ETV5, sequence (P41161 whole entry): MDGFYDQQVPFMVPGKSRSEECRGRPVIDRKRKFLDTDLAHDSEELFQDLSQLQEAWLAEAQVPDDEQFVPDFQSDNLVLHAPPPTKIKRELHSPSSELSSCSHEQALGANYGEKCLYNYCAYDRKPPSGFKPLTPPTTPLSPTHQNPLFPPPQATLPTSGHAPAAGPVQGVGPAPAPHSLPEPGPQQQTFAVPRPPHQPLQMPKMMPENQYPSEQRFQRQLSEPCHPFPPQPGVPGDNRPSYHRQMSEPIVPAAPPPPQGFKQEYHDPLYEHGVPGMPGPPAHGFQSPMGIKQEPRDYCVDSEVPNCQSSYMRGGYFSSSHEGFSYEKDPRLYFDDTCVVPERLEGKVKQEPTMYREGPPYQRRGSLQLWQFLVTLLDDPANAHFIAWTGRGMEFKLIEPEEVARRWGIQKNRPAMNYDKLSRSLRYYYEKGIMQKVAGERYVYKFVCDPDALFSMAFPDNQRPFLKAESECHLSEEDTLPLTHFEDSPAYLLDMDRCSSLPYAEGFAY
ETV6, sequence (P41212 whole entry): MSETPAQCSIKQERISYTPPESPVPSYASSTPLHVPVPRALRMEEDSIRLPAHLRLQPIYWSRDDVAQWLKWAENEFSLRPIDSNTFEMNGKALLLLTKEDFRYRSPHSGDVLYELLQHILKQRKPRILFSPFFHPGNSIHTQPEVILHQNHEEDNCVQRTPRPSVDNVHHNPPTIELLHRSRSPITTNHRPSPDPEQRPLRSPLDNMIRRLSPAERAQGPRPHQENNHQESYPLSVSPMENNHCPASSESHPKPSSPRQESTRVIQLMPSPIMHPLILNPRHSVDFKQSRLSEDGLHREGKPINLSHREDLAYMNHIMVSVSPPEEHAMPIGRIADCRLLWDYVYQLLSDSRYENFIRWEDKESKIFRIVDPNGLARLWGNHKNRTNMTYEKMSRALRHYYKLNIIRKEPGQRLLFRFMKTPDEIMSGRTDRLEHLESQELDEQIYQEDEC
ELF4, sequence (Q99607 whole entry): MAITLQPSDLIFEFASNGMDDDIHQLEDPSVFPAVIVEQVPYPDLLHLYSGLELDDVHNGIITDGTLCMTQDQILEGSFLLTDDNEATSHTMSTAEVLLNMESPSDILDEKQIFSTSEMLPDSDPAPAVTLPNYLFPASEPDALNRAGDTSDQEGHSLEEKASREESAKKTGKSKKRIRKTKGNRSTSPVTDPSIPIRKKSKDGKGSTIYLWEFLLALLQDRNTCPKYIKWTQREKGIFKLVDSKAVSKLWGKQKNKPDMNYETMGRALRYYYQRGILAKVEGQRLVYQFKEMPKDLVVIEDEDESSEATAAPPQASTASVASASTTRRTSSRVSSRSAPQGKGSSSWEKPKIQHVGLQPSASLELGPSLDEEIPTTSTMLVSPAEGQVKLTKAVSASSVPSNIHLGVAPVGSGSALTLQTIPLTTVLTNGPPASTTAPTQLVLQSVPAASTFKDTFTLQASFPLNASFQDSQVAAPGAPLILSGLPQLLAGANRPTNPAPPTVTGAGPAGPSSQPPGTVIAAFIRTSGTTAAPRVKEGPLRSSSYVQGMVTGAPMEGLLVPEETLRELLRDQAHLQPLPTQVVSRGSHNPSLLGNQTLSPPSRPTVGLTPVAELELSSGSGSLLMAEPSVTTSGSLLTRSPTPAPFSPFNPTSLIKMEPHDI
ETV1, sequence (P50549 whole entry): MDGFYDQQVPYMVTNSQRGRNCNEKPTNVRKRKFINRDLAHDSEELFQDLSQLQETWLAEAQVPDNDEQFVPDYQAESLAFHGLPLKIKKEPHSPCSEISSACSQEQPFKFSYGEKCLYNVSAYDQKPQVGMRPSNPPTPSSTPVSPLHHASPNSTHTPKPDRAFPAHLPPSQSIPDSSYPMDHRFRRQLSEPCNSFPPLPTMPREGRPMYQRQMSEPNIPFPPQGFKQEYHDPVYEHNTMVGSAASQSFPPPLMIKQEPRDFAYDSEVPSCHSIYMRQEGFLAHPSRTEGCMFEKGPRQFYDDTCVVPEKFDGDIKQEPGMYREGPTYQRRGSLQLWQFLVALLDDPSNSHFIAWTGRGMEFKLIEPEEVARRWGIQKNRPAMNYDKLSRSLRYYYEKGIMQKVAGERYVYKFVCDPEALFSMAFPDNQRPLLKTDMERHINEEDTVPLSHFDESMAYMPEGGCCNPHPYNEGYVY
HSF1, sequence (Q00613 whole entry): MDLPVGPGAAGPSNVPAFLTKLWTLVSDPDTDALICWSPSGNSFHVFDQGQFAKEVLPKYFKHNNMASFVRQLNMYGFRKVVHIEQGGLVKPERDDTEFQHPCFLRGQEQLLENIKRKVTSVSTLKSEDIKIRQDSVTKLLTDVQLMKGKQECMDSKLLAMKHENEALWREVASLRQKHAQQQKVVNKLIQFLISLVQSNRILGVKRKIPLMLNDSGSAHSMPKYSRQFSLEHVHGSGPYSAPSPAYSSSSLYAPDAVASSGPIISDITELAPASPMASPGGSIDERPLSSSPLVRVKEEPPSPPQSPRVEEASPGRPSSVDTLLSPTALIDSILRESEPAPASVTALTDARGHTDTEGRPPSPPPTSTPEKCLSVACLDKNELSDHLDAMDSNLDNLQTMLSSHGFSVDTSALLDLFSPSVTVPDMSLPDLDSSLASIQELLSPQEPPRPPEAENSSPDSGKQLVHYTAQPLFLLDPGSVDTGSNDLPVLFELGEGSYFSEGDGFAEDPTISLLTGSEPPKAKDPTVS
CRX, sequence (O43186 whole entry): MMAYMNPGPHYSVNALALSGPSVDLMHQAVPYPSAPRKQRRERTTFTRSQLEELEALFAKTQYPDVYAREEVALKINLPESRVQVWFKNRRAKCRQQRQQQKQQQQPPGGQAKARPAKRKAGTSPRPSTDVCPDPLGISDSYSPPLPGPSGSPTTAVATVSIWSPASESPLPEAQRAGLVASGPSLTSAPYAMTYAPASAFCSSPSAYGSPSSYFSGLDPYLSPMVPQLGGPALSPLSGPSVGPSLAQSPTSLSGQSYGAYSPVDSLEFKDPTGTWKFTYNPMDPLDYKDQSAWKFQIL

Sequence	binding signal (FEV)	binding signal (ETV5)	binding signal (HSF1)	binding signal (SPIC)	binding signal (ELF4)	binding signal (ETV2)	binding signal (ELF3)	binding signal (ETV1)	binding signal (ERF)	binding signal (ETV3L)	binding signal (ETS2)	binding signal (SPDEF)	binding signal (ETV7)	binding signal (ELF5)	binding signal (ETV3)	binding signal (ETV6)	binding signal (CRX)
GTTTTC	1.21 fold enrichment (6-mer frequency, TF over GST control)	1.24 fold enrichment (6-mer frequency, TF over GST control)	1.13 fold enrichment (6-mer frequency, TF over GST control)	1.1 fold enrichment (6-mer frequency, TF over GST control)	1.2 fold enrichment (6-mer frequency, TF over GST control)	1.25 fold enrichment (6-mer frequency, TF over GST control)	1.32 fold enrichment (6-mer frequency, TF over GST control)	1.13 fold enrichment (6-mer frequency, TF over GST control)	1.34 fold enrichment (6-mer frequency, TF over GST control)	1.27 fold enrichment (6-mer frequency, TF over GST control)	1.16 fold enrichment (6-mer frequency, TF over GST control)	1.08 fold enrichment (6-mer frequency, TF over GST control)	1.36 fold enrichment (6-mer frequency, TF over GST control)	1.31 fold enrichment (6-mer frequency, TF over GST control)	1.29 fold enrichment (6-mer frequency, TF over GST control)	1.23 fold enrichment (6-mer frequency, TF over GST control)	–
ATACCA	1.08 fold enrichment (6-mer frequency, TF over GST control)	1.01 fold enrichment (6-mer frequency, TF over GST control)	1.03 fold enrichment (6-mer frequency, TF over GST control)	1.03 fold enrichment (6-mer frequency, TF over GST control)	1.09 fold enrichment (6-mer frequency, TF over GST control)	1.08 fold enrichment (6-mer frequency, TF over GST control)	–	1.05 fold enrichment (6-mer frequency, TF over GST control)	1.06 fold enrichment (6-mer frequency, TF over GST control)	1.08 fold enrichment (6-mer frequency, TF over GST control)	1.06 fold enrichment (6-mer frequency, TF over GST control)	1 fold enrichment (6-mer frequency, TF over GST control)	1.02 fold enrichment (6-mer frequency, TF over GST control)	1.03 fold enrichment (6-mer frequency, TF over GST control)	–	1.01 fold enrichment (6-mer frequency, TF over GST control)	1.04 fold enrichment (6-mer frequency, TF over GST control)
